In all, about 420,000 compounds went through this assay and about 64,000 (15%) were called active. Not shown: some 27% with an inconclusive outcome. Not all results are given here. A number with no mark means an inactive call. Calls come from the whole dose curve; as a rule, active = well fitted inhibition curve with a large enough effect; inconclusive = small, poorly fitted or top-dose-only effect; inactive = flat fitted curve, though single readings scatter.
experiment: qHTS for Inhibitors of human tyrosyl-DNA phosphodiesterase 1 (TDP1): qHTS in cells in absence of CPT; conditions: DT40 Tdp1-/- hTDP1 cells, no CPT, ATP luminescence, 48 h; activity change, negative = growth inhibition: at 46.2 µM (top of the series); note: nearly all actives have a fitted effect of over 55% in size
Method in brief: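 Camptothecin absent (DMSO only). Human TDP1-complemented DT40 knockout cells, 400 cells/well, 37 °C for minimum 48 hr; ATP measured via CellTiter-Glo, 30 min dark incubation, luminescence.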
% is set by controls: 0 for no effect and ±100 for the full control effect; potency is the fitted concentration of half-maximal effect.

Structure (SMILES)	activity change, negative = growth inhibition	Potency
O=C(c1cn(-c2ccccc2)nc1-c1cccnc1)N1CCCCC1	-1.78%	–
O=C(CSc1nnnn1-c1ccccc1)NCc1ccco1	–	inactive
O=C(Nc1cccc(F)c1)[C@@H]1CCCN1	7.69%	–
CCOn1c(=O)c(=O)n(O)c2ccccc21	6.1%	–
O=C(COc1ccccc1)Nc1nonc1NC(=O)COc1ccccc1	-12.1%	–
CCOc1ccc(CC(=O)NC2CCN(Cc3ccccc3)CC2)cc1	-0.44%	–
CN(c1ccccc1)S(=O)(=O)c1ccc(C(=O)N2CCN(c3ccccc3Cl)CC2)cc1	–	20.6 µM (active)
CCN(CC)CCNS(=O)(=O)c1ccc(/C=C/C(=O)O)cc1	-7.55%	–
CN(C)CCNC(=O)Cc1ccc([N+](=O)[O-])cc1	7.09%	–
O=C(Nc1ccc(F)cc1)C1CCCN(S(=O)(=O)c2ccc(-n3cnnn3)cc2)C1 (stereo unspecified)	3.32%	–
CCCn1nc(C(=O)N2CCCc3ccccc32)c2ccccc2c1=O	–	18.4 µM (active)
Clc1ccc(-n2nnnc2CN2CCCCC2)cc1Cl	-20.1%	–
CC1(C)CC(=O)C=C(NCc2ccncc2)C1	2.46%	–
Cc1ccc(C)c(N2CCN(C(=O)Cc3c(C(=O)O)c(C)cn3C)CC2)c1	-0.116%	–
Cc1nc2ccccn2c(=O)c1NC(=O)c1ccc(Br)o1	-7.88%	–
Nc1nc(NCc2ccccc2)n(-c2ccccc2)n1	-8.65%	–
Cc1ccsc1C(=O)OCC(=O)c1cc2ccccc2o1	-9.66%	–
CN1CCN(S(=O)(=O)c2ccc(NC(=O)C3CCCO3)cc2)CC1 (stereo unspecified)	-6.78%	–
O=C(NCCN1CCOCC1)c1cnn(-c2nccc(-c3cccs3)n2)c1C1CC1	-8%	–
CCCS(=O)(=O)NC(=O)C1(C)CCCN(C(=O)c2ccnc(Cl)c2)C1 (stereo unspecified)	-6.61%	–
CCOC(=O)N1CCN(C(=O)CSc2ccc(Cl)cc2)CC1	-4.08%	–
Cc1nnc(N/N=C/c2cccs2)[nH]c1=O	-4.48%	–
O=C(CNS(=O)(=O)c1ccc2ccccc2c1)Nc1ccc(F)c(F)c1F	-28.9%	–
CCCNC(=O)C1(C)CCN1C(=O)C1(c2ccccc2)CC1 (stereo unspecified)	-9.77%	–

Structure (SMILES)	activity change, negative = growth inhibition	Potency
CS(=O)(=O)N(CC(=O)N1CCCCCC1)c1cccc(Cl)c1Cl	-28.3%	–
O=C1OC(C(O)CO)C(O)=C1O (stereo unspecified)	-6.15%	–
COc1ccc(CNC(=O)CN2C(=O)c3ccccc3S2(=O)=O)cc1	-24.4%	–
CN(C)S(=O)(=O)c1ccc(NC(=O)COC(=O)c2n[nH]c3ccccc23)cc1	–	13 µM (active)
COc1ccc(C(=O)NCCCN2CCOCC2)cc1Br	6.89%	–
CC1=CC2=NC(=O)CC(C)(C(=O)N(CC(=O)NC(C)(C)C)Cc3ccccc3)N2C=C1 (stereo unspecified)	-4.59%	–
CCOC1CS(=O)(=O)CC1OCC (stereo unspecified)	2.48%	–
Nc1c(-c2ccc(F)cc2)cnn1C1CCS(=O)(=O)C1 (stereo unspecified)	-14.5%	–
CC1=NN(c2ccc(Cl)c(C(=O)O)c2)C(=O)/C1=C/c1ccc(-c2ccccc2[N+](=O)[O-])o1	2.39%	–
Cc1cccc(C)c1NC(=O)CSc1nnc(-c2ccccc2)n1Cc1ccc2c(c1)OCO2	-17.4%	–
CCn1c(SCC(=O)NNC(=O)c2ccc(OC)cc2)nnc1C(C)C	–	20.6 µM (active)
NC(=O)CSc1c[nH]c2ccccc12	-5.76%	–
CCC1CN(CCNC(=O)c2cccc(C)n2)Cc2cc(OC)ccc2O1 (stereo unspecified)	-22.3%	–
CCn1c(COc2cccc(OC)c2)nnc1SCC(=O)N1CCOCC1	11.3%	–
Cc1noc(C)c1C(=O)N1CCC1(C)C(=O)NS(=O)(=O)c1ccc(C#N)cc1 (stereo unspecified)	10.2%	–
O=C(c1cc2ccccc2o1)N1CCN(c2cccc(C(F)(F)F)c2)CC1	-21.2%	–
Cc1cc(C)cc(NC(=O)NC2CCCCCCC2)c1	3.43%	–
CCc1nc2c(OCC(N)=O)cccn2c1N(C)C(=O)c1ccc(OC)cc1	-5.74%	–
CSc1nc(-c2ccccc2)nc(C(Cl)Cl)n1	–	2.31 µM (active)
CN(Cc1ccccc1)Cc1ccccc1F	-26.3%	–
O=S(=O)(c1ccccc1)N(CC(O)CN1CCCCC1)c1ccccc1 (stereo unspecified)	-22.7%	–
O=C(COC(=O)Cn1cnc2ccccc21)Nc1cccc2c1C(=O)c1ccccc1C2=O	–	9.2 µM (active)
FC(F)(F)c1ccccc1-c1cc(NCc2ccccc2)ncn1	–	9.2 µM (active)
Cc1cc(C)n2nc(C(=O)OCC(=O)N(CCC#N)c3ccc(F)cc3)nc2n1	2.76%	–

Structure (SMILES)	activity change, negative = growth inhibition	Potency
Cc1noc(C)c1-c1nc(CSc2ccc(Cl)cc2)no1	-21.8%	–
CN(C)c1ccc(N/C=C/C(=O)C(F)(F)F)cc1	-24.1%	–
COc1ccc2nc(Nc3nc4cc5c(cc4s3)OCCO5)sc2c1	-11.8%	–
COc1cc(C(O)c2nc(-c3cccc(C(=O)O)c3)cs2)ccc1F (stereo unspecified)	3.86%	–
CC(C)=CCc1ccc(O)c(=O)cc1C(C)C	–	20.6 µM (active)
COC(=O)Nc1ccc(S(=O)(=O)N(C)CC(F)(F)C(F)F)cc1	-22%	–
CCOC(=O)N1CCN(C(=O)C2CCN(S(C)(=O)=O)CC2)CC1	-4.04%	–
C=C(C)C(=O)O[C@H]1C/C(C)=C\C(=O)/C=C(\C)[C@H](O)[C@@H]2OC(=O)C(=C)[C@@H]21	–	1.16 µM (active)
COc1ccc(NC(=O)CSc2nc3ccccc3c(=O)n2C)cc1	–	10.3 µM (active)
Cc1ccc(NC(=O)NC(=O)CSc2nnc(-c3ccc(OC(F)F)cc3)n2N)c(C)c1	11.1%	–
COc1cccc(-c2nc3nc(C)cc(C)n3c2NC2CCCCC2)c1	–	20.6 µM (active)
COc1ccc(CC(=O)NCc2nnc(SCC(=O)Nc3ncc(C)s3)n2C)cc1	–	16.4 µM (active)
OCCNc1ncnc2oc(-c3ccco3)c(-c3ccco3)c12	–	20 µM (active)
CCOc1ccc(S(=O)(=O)N2CCC(C(=O)NCC(=O)Nc3cccc(Cl)c3C)CC2)cc1	-24.1%	–
CN(C(=O)CC1C(=O)NCCN1Cc1ccc2ccccc2c1)C1CCOCC1 (stereo unspecified)	5.39%	–
COc1nc(N(C)C)nc(N2CC(=O)N(CCNS(=O)(=O)c3ccc(C)cc3)C2=N)n1	-15.3%	–
Cc1ccc(N2CC(NC(=O)Cc3cccs3)CC2=O)cc1 (stereo unspecified)	-1.33%	–
O=C(CCNS(=O)(=O)c1ccccc1C(F)(F)F)Nc1ccncc1	4.83%	–
Cc1cc(C)cc(OCC(=O)NNC(=O)CCN2C(=O)c3ccccc3C2=O)c1	-13.1%	–
CCOCCCNC(=O)Cc1cc(=O)[nH]c(=O)[nH]1	-0.0606%	–
O=C(CSc1nc(=O)[nH]c2c1CCCC2)Nc1cc(C(F)(F)F)ccc1Cl	–	16.4 µM (active)
COc1ccccc1C1CC(=O)n2c(nc(-c3ccccc3)c2-c2ccccc2)S1 (stereo unspecified)	4.33%	–
C[N+]1(CC(=O)c2cccs2)CCOCC1	-7.74%	–
CC(C(=O)O)c1ccc(C2CCCCC2)c2ccccc12 (stereo unspecified)	-4.66%	–

Structure (SMILES)	activity change, negative = growth inhibition	Potency
Cc1cc(C)c2oc(C(=O)Nc3ccc(S(=O)(=O)Nc4nccc(C)n4)cc3)cc(=O)c2c1	-26%	–
Cc1cc(NC(=O)/C=C/C(=O)N(c2ccccc2C)C(C(=O)NC2CCCC2)c2ccc(F)cc2)no1 (stereo unspecified)	–	23.1 µM (active)
COc1cccc(C(=O)NCCSc2ccc(Br)cc2)c1	-15.9%	–
COc1cccc(/C=C/C(=O)OCC(=O)N2CCCc3ccccc32)c1	1.84%	–
COC(c1ccccc1)c1nnc(CCC(=O)N2CCN(CCOc3ccccc3)CC2)o1 (stereo unspecified)	-28.4%	–
O=C(CN(c1cc(C(F)(F)F)ccc1Cl)S(=O)(=O)c1ccccc1)NCc1cccnc1	–	18.4 µM (active)
OCC(CO)(CO)NCc1ccc(-c2ccccc2)cc1	-20.5%	–
CC(=O)NC1CCN(CC(=O)Nc2nccs2)CC1	8.15%	–
CCOC(=O)Cn1c(-c2cccnc2Cl)nc2ccccc21	0.732%	–
CN(C)C(=S)Nc1ccc(Br)cc1Cl	4.16%	–
COc1ccc(OCCCC(=O)OC(C)C(=O)Nc2ccccc2[N+](=O)[O-])cc1 (stereo unspecified)	-8.79%	–
O=C(Nc1cccc(-c2nc3ccccc3[nH]2)c1)c1ccc(C(=O)Nc2cccc(-c3nc4ccccc4[nH]3)c2)cc1	–	18.4 µM (active)
CN(Cc1ccco1)S(=O)(=O)c1nnc(NC(=O)c2ccccc2)s1	15.1%	–
CC(C)[C@H](NC(=O)N1CC(=O)Nc2ccccc21)C(=O)N[C@@H](Cc1c[nH]c2ccccc12)C(=O)O	0.876%	–
COc1cc(CNC(=O)c2cc3n(n2)CCCN(Cc2cccc(F)c2)C3=O)cc(OC)c1OC	–	20.6 µM (active)
CC(NC(=O)c1cc2c(=O)n3ccccc3nc2n(C(C)C)c1=N)c1ccccc1 (stereo unspecified)	–	18.4 µM (active)
CC(C)Cc1nnc(N)s1	-14.3%	–
COc1cc(Br)cc2cc(S(=O)(=O)c3ccccc3)c(=O)oc12	-2.21%	–
O=C(Cn1cnc2ccccc21)N/N=C/c1ccco1	15%	–
O=C(NCCc1ccc(Cl)cc1)C1CCCN1C(=O)NCc1ccccc1 (stereo unspecified)	-2.47%	–
NC(=O)c1sc2nc3c(c(-c4ccccc4)c2c1N)CCC3	–	13 µM (active)
COC(=O)[C@]1(Cc2ccccc2)N[C@H](CN(C)S(=O)(=O)c2ccc(OC(F)(F)F)cc2)[C@@H]2C(=O)N(C)C(=O)[C@@H]21	–	23.1 µM (active)
Cc1nc2cc(NC(=O)CSc3nc4c(C)cccc4cc3C#N)ccc2s1	-16.2%	–
COC(=O)c1ccc2nc(-c3ccc(F)cc3)c(Cc3ccc(C)cc3)n2c1	-27.5%	–

— PubChem BioAssay AID686978 (National Center for Advancing Translational Sciences (NCATS), 2013)
